According to the supplement of paper PMC6953052:
Where “and” joins values, the source holds several entries; their conditions need not be identical. Equal values may be shown once. Over roughly 1,700 compounds, “fraction of GFP-LC3-positive cells (≥5 vesicles/cell)” has its median near 0.43; the highest 2% begin near 0.81. The list comes from a sample in which the highest values are over-represented; it also holds similar structures and randomly drawn compounds.

What follows are compounds tested on CbCln3 Δex7/8/Δex7/8 GFP-LC3 cerebellar neuronal cells (assay: fraction of GFP-LC3-positive cells (≥5 vesicles/cell); higher = more autophagosome accumulation).
Outline: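 By pin transfer, ~50 nL of compound in DMSO went in duplicate into 384-well plates holding 2 × 10^3 wild-type or mutant CbCln3 cerebellar cells per well that stably express GFP-LC3, followed by 24 h at 33 °C. The final 30 min included Hoechst 33342 and LysoTracker Red, and then came 3.2% PFA fixation and 10× imaging of three fields per well. Each value gives the fraction of cells above a vesicle threshold, averaged across duplicates, with CellProfiler counting GFP-LC3 vesicles and out-of-focus images left out. The threshold is 5 or more vesicles per cell.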

| SMILES | fraction of GFP-LC3-positive cells |
| --- | --- |
| Clc1cccc(Nc2nnc(-c3ccccc3)c3ccccc23)c1 | 0.522 |
| CC[C@H](C)C(=O)O[C@H]1C[C@@H](C)C=C2C=C[C@H](C)[C@H](CC[C@@H]3C[C@@H](O)CC(=O)O3)[C@H]21 [Lovastatin] | 0.0901 |
| C=CC(N)CCC(=O)O (stereo not given) [Vigabatrin] | 0.474 |
| O=C(O)CCCC[C@@H]1SC[C@@H]2NC(=O)N[C@@H]21 [Biotin] | 0.393 |
| CCN(CC)CCOCCOC(=O)C1(c2ccccc2)CCCC1.O=C(O)CC(O)(CC(=O)O)C(=O)O [Carbetapentane citrate] | 0.469 |
| NS(=O)(=O)c1cc(C(=O)O)cc(N2CCCC2)c1Oc1ccccc1 [Piretanide] | 0.344 |
| CC(C(=O)O)c1ccc(C(=O)c2ccccc2)s1 (stereo not given) [Tiaprofenic acid] | 0.467 |
| CN(C(Cc1ccc(OS(=O)(=O)c2cccc3cnccc23)cc1)C(=O)N1CCN(c2ccccc2)CC1)S(=O)(=O)c1cccc2cnccc12 (stereo not given) | 0.324 and 0.255 |
| CCCCCCCCCCCCCCCCCCOC[C@@H](O)COP(=O)([O-])OCC[N+](C)(C)C | 0.362 |
| Cc1cc2cc3c(C)cc(=O)oc3c(C)c2o1 [Trioxsalen] | 0.357 |
| COc1cc(C)nc(-n2nc(C)cc2OC)n1 [Epirizole] | 0.324 |
| C[N+]1(CCCCC[N+]2(C)CCCC2)CCCC1.O=C([O-])[C@H](O)[C@@H](O)C(=O)O.O=C([O-])[C@H](O)[C@@H](O)C(=O)O [Pentolinium bitartrate] | 0.493 |
| COC(=O)C1=C(C)NC(C)=C(C(=O)OCCN(C)Cc2ccccc2)C1c1cccc([N+](=O)[O-])c1 (stereo not given) [Nicardipine] | 0.146 |
| Nc1ncn(C2O[C@H](CO)[C@@H](O)[C@H]2O)c(=O)n1 (stereo not given in full) [Azacytidine-5] | 0.861 |
| Nc1nc(S)c2ncn([C@@H]3O[C@H](CO)[C@@H](O)[C@H]3O)c2n1 [Thioguanosine] | 0.576 |
| Nc1ncnc2c1ncn2C1O[C@H](CO)[C@@H](O)[C@@H]1O (stereo not given in full) [Vidarabine] | 0.406 |
| Nc1ccc(S(=O)(=O)Nc2ncccn2)cc1 [Sulfadiazine] | 0.438 |
| C=C1CC[C@H](O)C/C1=C/C=C1\CCC[C@]2(C)[C@@H]([C@H](C)CCCC(C)C)CC[C@@H]12 [Cholecalciferol] | 0.281 |

| SMILES | fraction of GFP-LC3-positive cells |
| --- | --- |
| Oc1cc(O)c2c(c1)O[C@H](c1ccc(O)c(O)c1)[C@@H](O)C2 [Epicatechin-(-)] | 0.438 |
| NS(=O)(=O)c1cc2c(cc1C(F)(F)F)NCNS2(=O)=O [Hydroflumethiazide] | 0.451 |
| C[C@@H](O)CCC[C@H](O)/C=C/[C@@H]1[C@@H](C/C=C\CCCC(=O)O)[C@@H](O)C[C@H]1O [19(R)-Hydroxy-prostaglandin F2a] | 0.532 |
| O=C(NCCNCC(O)COc1ccc(O)cc1)N1CCOCC1.O=C(NCCNCC(O)COc1ccc(O)cc1)N1CCOCC1.O=C(O)/C=C/C(=O)O (stereo not given) [Xamoterol hemifumarate] | 0.32 |
| COc1cc([C@@H]2c3cc4c(cc3[C@@H](OC3OC5COC(C)OC5C(O)C3O)[C@H]3COC(=O)[C@H]23)OCO4)cc(OC)c1O (stereo not given in full) [etoposide] | 0.664 |
| Cc1cccc(C)c1NC(=O)C(C)N.Cl (stereo not given) [Tocainide hydrochloride] | 0.504 |
| Cl.c1ccc(CC2=NCCN2)cc1 [Tolazoline hydrochloride] | 0.508 |
| C=CC(=O)c1ccc2ccccc2c1 | 0.499 |
| NC[C@H]1CC[C@H](C(=O)O)CC1 [Tranexamic acid] | 0.53 |
| CC(=O)OC(C)C[N+](C)(C)C.[Cl-] (stereo not given) [Methacholine chloride] | 0.309 |
| CCCc1cc(=O)[nH]c(=S)[nH]1 [Propylthiouracil] | 0.375 |
| COC(=O)/C=C/c1cc(O)ccc1O | 0.924 |
| O=C(O)/C=C/c1ccc(O)c(O)c1 [Caffeic acid] | 0.359 |
| COc1ccc(C(=O)c2ccccc2)c(O)c1 [Oxybenzone] | 0.465 |
| CCC[C@@H]1C[C@@H](C(=O)N[C@@H](C2O[C@H](SC)[C@H](O)[C@@H](O)[C@H]2O)[C@H](C)Cl)N(C)C1.Cl (stereo not given in full) [Clindamycin hydrochloride] | 0.462 |
| O=C1Nc2ccc([N+](=O)[O-])cc2C1=O [5-Nitroisatin] | 0.469 |
| CCCCNc1cc(C(=O)O)cc(S(N)(=O)=O)c1Oc1ccccc1 [bumetanide] | 0.319 |
